We go through 13 compounds from PubChem BioAssay (NCATS).

A short description of assay [1]: qHTS profiling for inhibitors of Plasmodium falciparum proliferation (AID 504749). Also: nearly all actives have a fitted effect of over 60% in size.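 As to activity, negative = inhibition: 0% = DMSO vehicle and full inhibition = artemisinin control.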 Conditions: P. falciparum in erythrocytes, SYBR Green DNA, 72 h. The gist of the method: (§1)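 Readout was DNA-dye fluorescence from lysed cultures, ex 485/em 535 nm. Parasitized red cells had grown 72 h with compound; data scaled between 0.29 uM artemisinin and DMSO wells and corrected using vehicle-only plates.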
Background: Quantitative high-throughput screening tests each substance at several concentrations.

Another assay deals with 3D7. The description is as above. The settings on record: P. falciparum in erythrocytes, SYBR Green DNA, 72 h; series mostly up to 28.7 µM. The gist of the method:
as §1

In another assay the test system is 7G8. The description is as above. The settings on record: P. falciparum in erythrocytes, SYBR Green DNA, 72 h; series mostly up to 28.7 µM. Summed up:
as §1

A further assay concerns AA1029. The assay is described as above. The settings on record: P. falciparum in erythrocytes, SYBR Green DNA, 72 h; series mostly up to 28.7 µM. The gist of the method: as §1
A further assay concerns AS120. The description is as above. Conditions: P. falciparum in erythrocytes, SYBR Green DNA, 72 h; series mostly up to 28.7 µM. The gist of the method:
as §1

A further assay concerns ATS189. The assay is described as above. Conditions: P. falciparum in erythrocytes, SYBR Green DNA, 72 h; series mostly up to 28.7 µM. The gist of the method:
as §1

A further assay concerns ATS95. The description is as above. Conditions: P. falciparum in erythrocytes, SYBR Green DNA, 72 h; series mostly up to 28.7 µM. Summed up: as §1
In a further assay the test system is C2A. Described as above. The settings on record: P. falciparum in erythrocytes, SYBR Green DNA, 72 h; series mostly up to 28.7 µM. Summed up: as §1
The next assay relates to CP185. The description is as above. Conditions: P. falciparum in erythrocytes, SYBR Green DNA, 72 h; series mostly up to 28.7 µM. Summed up:
as §1

The test system of the next assay is CP191. The description is as above. Conditions: P. falciparum in erythrocytes, SYBR Green DNA, 72 h; series mostly up to 28.7 µM. The gist of the method:
as §1

The next assay deals with CP192. The assay is described as above. Conditions: P. falciparum in erythrocytes, SYBR Green DNA, 72 h; series mostly up to 28.7 µM. Summed up: as §1
The next assay concerns CP194. The assay is described as above. Conditions: P. falciparum in erythrocytes, SYBR Green DNA, 72 h; series mostly up to 28.7 µM. Summed up:
as §1

The subject of the next assay is CP201. Described as above. Conditions: P. falciparum in erythrocytes, SYBR Green DNA, 72 h; series mostly up to 28.7 µM. Summed up: as §1
Another assay relates to CP203. The description is as above. Conditions: P. falciparum in erythrocytes, SYBR Green DNA, 72 h; series mostly up to 28.7 µM. Summed up:
as §1

The next assay relates to CP211. Described as above. The settings on record: P. falciparum in erythrocytes, SYBR Green DNA, 72 h; series mostly up to 28.7 µM. Summed up:
as §1

The subject of a further assay is CP217. The assay is described as above. The settings on record: P. falciparum in erythrocytes, SYBR Green DNA, 72 h; series mostly up to 28.7 µM. The gist of the method: as §1
The next assay concerns CP215. The assay is described as above. Conditions: P. falciparum in erythrocytes, SYBR Green DNA, 72 h; series mostly up to 28.7 µM. The gist of the method:
as §1

In a further assay the test system is CP237. The description is as above. Conditions: P. falciparum in erythrocytes, SYBR Green DNA, 72 h; series mostly up to 28.7 µM. The gist of the method:
as §1

Where [2] appears, read: at 28.7 µM (top of the series), parasite line A.
The mark [3] stands for this setting: at 28.7 µM (top of the series), parasite line B.
Setting [4] is: at 12.8 µM (top of the series), parasite line A.
Where [5] appears, read: at 12.8 µM (top of the series), parasite line B.

Several values for one entry are separate records, joined by “and”; a condition that tells them apart may be missing. Equal entries are not always repeated. Results filed as inconclusive are left out. A number with no mark means an inactive call. Activity calls are given as the source filed them. Calls follow the shape of the dose curve; as a rule, active = well fitted inhibition curve with a large enough effect; inconclusive = small, poorly fitted or top-dose-only effect; inactive = flat fitted curve, though single readings scatter.
Potency is read from the fitted curve at half-maximal effect.

On to `Cc1cc(O)cc2c1O[C@](C)(CCC[C@H](C)CCC[C@H](C)CCCC(C)C)CC2`, for which the activity, negative = inhibition is -4.03% in assay [1] (setting [2]) and -6.42% in assay [1] (setting [3]). Besides, the Potency result with 3D7, with 7G8, in the assay on AA1029, in the assay with AS120, in the assay with ATS189 and with ATS95 was “inactive” in each case. For the same compound, the Potency entry with C2A, in the assay on CP185, in the assay with CP191, with CP192, in the assay on CP194 and in the assay on CP201 was “inactive” in each case. For the same compound, the Potency entry with CP203, in the assay on CP211 and in the assay on CP217 was “inactive” each time.
Consider `COc1ccccc1O`, for which the activity, negative = inhibition in assay [1] (setting [2]) was 6.24%; in assay [1] (setting [3]) it was 17.1%. Further, the Potency entry in the assay with 3D7, in the assay on 7G8, with AA1029, with AS120, in the assay on ATS189 and in the assay with ATS95 was “inactive” in each case. For the same compound, the Potency result in the assay on C2A, in the assay with CP185, with CP191, in the assay on CP192, with CP194 and with CP201 was “inactive” throughout. Besides, the Potency result in the assay on CP203, in the assay with CP211, in the assay with CP215, with CP217 and in the assay on CP237 was “inactive” each time.
For `C[C@@H]1CN(c2c(F)c(F)c3c(=O)c(C(=O)O)cn(C4CC4)c3c2F)C[C@H](C)N1`, the activity, negative = inhibition is 9.49% in assay [1] (setting [2]) and 3.41% in assay [1] (setting [3]). Besides, the Potency entry with 3D7, in the assay on 7G8, with AA1029, in the assay with AS120, in the assay with ATS189 and in the assay with ATS95 was “inactive” each time. Moreover, the Potency entry with C2A, with CP185, with CP191, in the assay on CP192, with CP194 and with CP201 was “inactive” throughout. The Potency result in the assay on CP203, in the assay with CP211, in the assay with CP215, in the assay on CP217 and with CP237 was “inactive” throughout.
With `Oc1cn2c(n1)Nc1ccc(Cl)c(Cl)c1C2`, the values for the activity, negative = inhibition in assay [1] (setting [2]) and in assay [1] (setting [3]) were 7.35% and -8.41%, respectively. The Potency result in the assay on 3D7, in the assay with 7G8, with AA1029, in the assay on AS120, in the assay with ATS189 and in the assay on ATS95 was “inactive” throughout. Further, the Potency result in the assay with C2A, in the assay on CP185, with CP191, in the assay on CP192, with CP194 and in the assay on CP203 was “inactive” throughout. Further, the Potency result in the assay with CP211, in the assay with CP215, in the assay with CP217 and in the assay on CP237 was “inactive” each time.
In the case of `CC(=O)Nc1ccc(/C=N/NC(N)=S)cc1`, the activity, negative = inhibition is 9.12% and 9.39% in assay [1] (setting [2]); 6.45% and 8.83% in assay [1] (setting [3]). In addition, the Potency result with 3D7, in the assay on 7G8, in the assay on AA1029, with AS120, in the assay with ATS189 and in the assay on ATS95 was “inactive” each time. Moreover, the Potency entry in the assay with C2A, with CP185, with CP191, with CP192, with CP194 and in the assay with CP201 was “inactive” in each case. In addition, the Potency result with CP203, in the assay with CP211, with CP215, in the assay with CP217 and in the assay on CP237 was “inactive” in each case.
For `CCOC(CN1CCN(CC(C)C(=O)c2ccccc2)CC1)c1ccccc1` (centres undefined), the activity, negative = inhibition in assay [1] (setting [2]) is 2.77%; in [1] (setting [3]), 3.94%. The Potency entry in the assay on 3D7, in the assay on AS120, in the assay on ATS95, in the assay on C2A, in the assay on CP185 and in the assay on CP191 was “inactive” in each case. Besides, the Potency entry with CP192, in the assay with CP201, in the assay on CP203, in the assay with CP211, in the assay with CP215 and with CP217 was “inactive” throughout. Further, in the assay on 7G8, the Potency was 11200 nM (active).
Regarding `O=c1cc[nH]c(=S)[nH]1`, the activity, negative = inhibition in [1] (setting [2]) is 1.45%; in assay [1] (setting [3]) it was 6.46%. Also, the Potency entry in the assay with 3D7, in the assay with 7G8, in the assay with AA1029, in the assay with AS120, in the assay on ATS189 and with ATS95 was “inactive” in each case. For the same compound, the Potency entry in the assay with C2A, with CP185, in the assay with CP191, in the assay on CP192, with CP194 and in the assay with CP201 was “inactive” in each case. The Potency result with CP203, with CP211, in the assay on CP217 and with CP237 was “inactive” each time.
For the compound `CNC(=O)Oc1ccc2c(c1)[C@]1(C)CCN(C)[C@@H]1N2C`, the Potency in assay [1] (parasite line A) is 1580 nM (active); in assay [1] (parasite line B), 2000 nM (active); in the assay on 3D7 it was 3550 nM (active); in the assay on 7G8, 2240 nM (active); in the assay with AS120, 2000 nM (active); in the assay with ATS189 it was 2240 nM (active). Also, the Potency is 1780 nM (active) in the assay with C2A, 1580 nM (active) in the assay on CP185, 2240 nM (active) in the assay on CP191 and 4470 nM (active) in the assay on CP237.
`O=Cc1ccccc1C=O`: the values for the activity, negative = inhibition in assay [1] (setting [2]) and in assay [1] (setting [3]) were -1.21% and 5.64%, respectively. In addition, the Potency result in the assay with 3D7, in the assay with 7G8, in the assay on AA1029, in the assay on AS120, with ATS189 and in the assay with ATS95 was “inactive” throughout. For the same compound, the Potency result in the assay with C2A, with CP185, in the assay on CP191, with CP192, in the assay on CP194 and in the assay with CP201 was “inactive” each time. Besides, the Potency entry with CP203, in the assay on CP211, with CP217 and in the assay on CP237 was “inactive” each time.
As to `NCCNCCNCCN`, the activity, negative = inhibition in [1] (setting [2]) was 4.28%; in assay [1] (setting [3]), 2.86%. Also, the Potency entry with 3D7, with 7G8, with AA1029, with AS120, in the assay on ATS189 and in the assay on C2A was “inactive” throughout. The Potency entry in the assay on CP185, in the assay on CP191, in the assay on CP192, in the assay with CP194, with CP201 and with CP203 was “inactive” throughout. Moreover, the Potency entry with CP211, in the assay with CP217 and with CP237 was “inactive” each time.
On to `Cc1cc2c(cc1S(N)(=O)=O)S(=O)(=O)CCC2`, for which the figures for the activity, negative = inhibition in assay [1] (setting [4]) and in [1] (setting [5]) were -1.89% and 2.51%, respectively. In addition, the Potency result in the assay with 3D7, in the assay on 7G8, with AA1029, in the assay with AS120, in the assay with ATS189 and in the assay on C2A was “inactive” throughout. Moreover, the Potency entry in the assay with CP185, with CP191, in the assay on CP192, in the assay on CP194, in the assay on CP201 and in the assay on CP203 was “inactive” in each case. Moreover, the Potency result in the assay with CP211, in the assay on CP215, with CP217 and in the assay on CP237 was “inactive” throughout.
Take `CCn1cc(C(=O)O)c(=O)c2cnc(N3CCNCC3)nc21`: the activity, negative = inhibition was 7.13% in [1] (setting [4]) and -22.6% in assay [1] (setting [5]). The Potency result in the assay on 3D7, in the assay on 7G8, with AA1029, in the assay on AS120, in the assay on ATS189 and in the assay with ATS95 was “inactive” in each case. For the same compound, the Potency entry in the assay on C2A, in the assay on CP185, in the assay on CP191, in the assay on CP192, in the assay with CP194 and with CP201 was “inactive” each time. For the same compound, the Potency entry in the assay on CP203, in the assay with CP211, with CP217 and with CP237 was “inactive” throughout.
In the case of `O=c1cc[nH]c(=O)[nH]1`, the activity, negative = inhibition is 9.07% in [1] (setting [2]) and 2.41% in [1] (setting [3]). The Potency result in the assay with 3D7, in the assay on 7G8, in the assay with AA1029, with AS120, in the assay on ATS189 and in the assay with ATS95 was “inactive” throughout. The Potency result in the assay on C2A, with CP185, in the assay with CP191, with CP192, in the assay on CP194 and in the assay with CP201 was “inactive” each time. In addition, the Potency result in the assay on CP211, in the assay with CP215, in the assay on CP217 and in the assay on CP237 was “inactive” in each case.
